Results filed as inconclusive are left out. Values without a mark were called inactive. The source made the active and inactive calls. The call rests on the fitted dose curve; in most records, active means well fitted cell-killing curve with a large enough effect in the repeat runs; inconclusive means weak or mixed curves, or effect the other way; inactive means flat fitted curve, though single readings scatter.
Experiment: qHTS RealTime-Glo MT Cell Viability Assay in HEK293 cells - 24 hour (AID 1224886); further: nearly all actives have a fitted effect of over 50% in size; on activity change, negative = cytotoxicity: top concentration of the series differs between compounds
Settings: RealTime-Glo luminescence; series mostly up to 76.8 µM; activity change, negative = cytotoxicity: at the top concentration
Description: National Center for Advancing Translational Sciences [NCATS]
NIH Chemical Genomics Center [NCGC]
U.S. Environmental Protection Agency [EPA]
National Institutes of Environmental Health Sciences [NIEHS]
National Toxicology Program [NTP]
U.S. Food and Drug Administration [FDA]
Measure of cell viability is critical in the cell-base assay. Analysis of cell viability is necessary for the characterization of cell responses to cytotoxic drugs and environmental stress. A RealTime-Glo MT Cell Viability Assay to monitor cell viability in real time of continues cell culture during 40 hours of compound treatment was used to screen Tox21 10K library compounds in Hek293 cells. The RealTime-Glo MT Cell Viability Assay is a nonlytic, homogeneous, bioluminescent method to measure cell viability in real time using a simple, plate-based method. The assay involves adding NanoLuc luciferase and a cell-permeant prosubstrate to cells in culture. Viable cells reduce the proprietary prosubstrate to generate a substrate for NanoLuc luciferase. This substrate diffuses from cells into the surrounding culture medium, where it is rapidly used by the NanoLuc Enzyme to produce a luminescent signal. The signal correlates with the number of viable cells, making the assay well suited for cytotoxicity studies.
Tox21 Assay Protocol Summary:
The mixture of Hek293 cell suspension and reagents were dispensed at 600cells/6 ul/well in 1536-well tissue culture treated black solid bottom plates using a Multidrop dispenser. After the assay plates were incubated at a 37 C/5% CO2 incubator for 5 hours, 23 nL of compounds dissolved in DMSO, positive and negative controls was transferred to the assay plate by a pintool work station. The plates were incubated at 37 C for 40 hours. The luminescence intensity were measured at 0h, 8h, 16h, 24h, 32h and 40h time points using ViewLux plate reader during compound treatment.
On the % scale 0 is the no-effect control and ±100 the full control effect; potency means the concentration at half of the fitted maximal effect.

Row | Compound | activity change, negative = cytotoxicity | Potency
1 | COC(=O)CCS | 19.7% | –
2 | O=C(O)CCc1nc(-c2ccccc2)c(-c2ccccc2)o1 | 8.4% [at 35.3 µM] | –
3 | CC1(C)S[C@@H]2[C@H](NC(=O)C(c3ccccc3)S(=O)(=O)O)C(=O)N2[C@H]1C(=O)O (stereo not given in full) | 0.0126% [at 35.3 µM] | –
4 | C=CC(=O)[O-].C=CC(=O)[O-].[Zn+2] | -8.48% | –
5 | CCCCCC[C@@H](O)C/C=C\CCCCCCCC(=O)OCC(O)CO (stereo not given in full) | 9.97% | –
6 | O=C(O)c1cccc(-c2noc(-c3ccccc3F)n2)c1 | 2.05% [at 35.3 µM] | –
7 | N#[N+]c1ccc2c(S(=O)(=O)[O-])cccc2c1O | -21.2% | –
8 | C(=C\c1ccccc1)/c1ccccc1 | 7.38% | –
9 | CN1C(=O)N(c2ccccc2Br)Cc2cnc(Nc3ccc4c(c3)OCC(CO)O4)nc21 (stereo not given) | – | 6.92 µM (active)
10 | O=C1c2ccccc2C(=O)C1c1nc2ccccc2c(Br)c1O | 3.94% | –
11 | c1ccc2sc(SN(C3CCCCC3)C3CCCCC3)nc2c1 | 0.876% | –
12 | O=C1C(=O)c2ccccc2C(O)=C1C1CCC(c2ccc(Cl)cc2)CC1 (stereo not given) | 0.805% [at 35.3 µM] | –
13 | COc1ccccc1N1CCN(CCCCNC(=O)c2ccc(-c3ccc(C(C)=O)cc3)cc2)CC1 | – | 1.69 µM (active)
14 | C=C1CCC2CC1C2(C)C (stereo not given) | 0.572% | –
15 | CC1(C)O[C@@H]2C[C@H]3[C@@H]4C[C@H](F)C5=CC(=O)C=C[C@]5(C)[C@H]4[C@@H](O)C[C@]3(C)[C@]2(C(=O)CO)O1 | -0.0216% [at 35.3 µM] | –
16 | Cc1cc(C)c(N)cc1C | 1.47% | –
17 | Cc1ccco1 | 11% | –
18 | C=CC(C)(CCC=C(C)C)OC(=O)CC(C)C (stereo not given) | 0.45% | –
19 | CO[C@]1(NC(=O)CSC(F)F)C(=O)N2C(C(=O)O)=C(CSc3nnnn3CCO)CO[C@H]21 | 16.2% [at 35.3 µM] | –
20 | CNC(=O)c1cnn(-c2nc(N)c3ncn([C@@H]4O[C@H](CO)[C@@H](O)[C@H]4O)c3n2)c1 | 1.6% [at 35.3 µM] | –

Row | Compound | activity change, negative = cytotoxicity | Potency
21 | CCCCCCCCOc1ccc(C(=O)O)cc1 | -2.26% | –
22 | c1ccc(C[n+]2cccc3ccccc32)cc1 | -23.9% | –
23 | C[C@@H]1CN(CCCn2c3ccccc3c3ccccc32)C[C@H](C)N1 | – | 23.9 µM (active)
24 | Oc1cccc(O)c1O | 4.38% | –
25 | COc1cc(N)c(Cl)cc1C(=O)NC1CCN(CCCOc2ccc(F)cc2)CC1OC (stereo not given) | – | 3.01 µM (active)
26 | CCOC(=O)[C@H](CCc1ccccc1)N[C@@H](C)C(=O)N(CC(=O)O)C1Cc2ccccc2C1 | -1.24% [at 35.3 µM] | –
27 | CC(C)=CC(=O)C=C(C)C | 8.5% | –
28 | O=C(OC(=O)c1ccccc1)c1ccccc1 | 5.37% | –
29 | CCCCC(CC)CN (stereo not given) | 3.31% | –
30 | C=C(C)C(=O)OCCCCCCCCCCCCC | 3.08% | –
31 | C=CCc1ccccc1OCC(O)CNC(C)C (stereo not given) | -6.14% [at 35.3 µM] | –
32 | COc1ncnc(NS(=O)(=O)c2ccc(N)cc2)c1OC | 0.453% [at 35.3 µM] | –
33 | CCCC(=O)C(=O)O | 7.19% | –
34 | C=C1c2cccc(O)c2C(O)=C2C(=O)[C@]3(O)C(O)=C(C(N)=O)C(=O)[C@@H](N(C)C)[C@@H]3[C@@H](O)[C@H]12 | 1.22% [at 35.3 µM] | –
35 | C/C=C/C=C/C=O | 11.7% | –
36 | CC(O)c1ccccc1 (stereo not given) | 16% | –
37 | Nc1cccc2c1CN(C1CCC(=O)NC1=O)C2=O (stereo not given) | 1.92% [at 35.3 µM] | –
38 | CCCCCCCCN | -0.866% | –
39 | CC[N+](CC)(CCNC(=O)C(=O)NCC[N+](CC)(CC)Cc1ccccc1Cl)Cc1ccccc1Cl | 2.48% [at 35.3 µM] | –
40 | Cc1ccccc1S | -14.4% [at 35.3 µM] | –
